Laboratory results published in PubChem BioAssay AID376 (PDSP, 2006).
Among all 2,000 compounds or so, about 250 (12%) were called active. This is one part of a sample in which actives are shown more often than they occur. Values without a mark were called inactive. Cut-off read from the data, not from the text of the source: active = hERG blockade below about -20% or above about 20%; inactive = in between.

Each molecule was assayed against Voltage-gated inwardly rectifying potassium channel KCNH2 (Homo sapiens) (UniProt Q12809) (assay: KCNH2 potassium channel function modulators, cell-based (AID 376;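 note: 0% = buffer alone and 100% = reference blocker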)). Details: hERG-expressing cells, channel activity single-concentration screen; concentration not given here.
Sequence of Voltage-gated inwardly rectifying potassium channel KCNH2 (Homo sapiens) (Q12809 whole entry, looked up): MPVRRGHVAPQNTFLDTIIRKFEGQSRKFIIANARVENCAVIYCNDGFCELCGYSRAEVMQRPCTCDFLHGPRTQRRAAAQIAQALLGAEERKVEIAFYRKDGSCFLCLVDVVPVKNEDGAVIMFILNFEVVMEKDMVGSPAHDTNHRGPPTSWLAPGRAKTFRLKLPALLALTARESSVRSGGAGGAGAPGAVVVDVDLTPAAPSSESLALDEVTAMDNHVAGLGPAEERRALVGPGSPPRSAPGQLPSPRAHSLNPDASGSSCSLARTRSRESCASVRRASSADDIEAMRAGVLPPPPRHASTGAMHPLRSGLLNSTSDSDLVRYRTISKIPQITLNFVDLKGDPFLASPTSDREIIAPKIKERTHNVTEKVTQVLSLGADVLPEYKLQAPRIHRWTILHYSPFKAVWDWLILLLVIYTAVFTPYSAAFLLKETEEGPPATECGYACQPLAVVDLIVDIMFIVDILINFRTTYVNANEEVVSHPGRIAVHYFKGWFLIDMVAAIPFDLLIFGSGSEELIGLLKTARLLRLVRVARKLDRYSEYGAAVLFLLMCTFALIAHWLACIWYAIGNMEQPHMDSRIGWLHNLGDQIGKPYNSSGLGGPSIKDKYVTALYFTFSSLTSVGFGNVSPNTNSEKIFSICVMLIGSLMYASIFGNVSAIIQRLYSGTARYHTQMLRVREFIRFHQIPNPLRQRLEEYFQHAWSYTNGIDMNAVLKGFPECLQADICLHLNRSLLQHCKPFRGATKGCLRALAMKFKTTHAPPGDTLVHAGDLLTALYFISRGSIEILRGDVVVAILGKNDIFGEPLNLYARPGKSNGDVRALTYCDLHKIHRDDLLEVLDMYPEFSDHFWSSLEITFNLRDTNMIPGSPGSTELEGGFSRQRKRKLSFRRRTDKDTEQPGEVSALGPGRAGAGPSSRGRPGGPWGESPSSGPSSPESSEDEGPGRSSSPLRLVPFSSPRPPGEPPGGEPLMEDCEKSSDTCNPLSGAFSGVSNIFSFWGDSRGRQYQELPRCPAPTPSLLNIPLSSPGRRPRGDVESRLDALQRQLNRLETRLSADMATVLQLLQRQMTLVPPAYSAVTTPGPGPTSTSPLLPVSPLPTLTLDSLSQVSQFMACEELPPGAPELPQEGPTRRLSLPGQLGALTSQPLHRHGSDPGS
In the case of `CC(C)c1ccc(C(c2c(O)c3ccccc3oc2=O)c2c(O)c3ccccc3oc2=O)cc1`, the hERG blockade is reported as 15.3%. `CC(=O)OC1CCC2(C)C(CCC3C2CC(=O)C2(C)C3CC(N3CC3)C2C(C)=O)C1` (stereo unspecified) gave a hERG blockade of 2.23%. With `O=C(CCN1CC2CCC(CC2)C1)c1cccs1` the hERG blockade was 29.2% (active). Work on `COc1cc2c(cc1O)CC1c3c(cc(O)c(OC)c3-2)CCN1C` (stereo unspecified) yielded a hERG blockade of 4.49%. For `Cc1cc[c]([Sb]2[O]C(CO)C(C(O)C(O)C(=O)O)[O]2)cc1` (stereo unspecified), the hERG blockade was -4.77%. `CC1CCC2N(C1)CC1C3(O)CC45OC6(O)C(O)CCC4(C)C6CCC5C3(O)CC(O)C1(O)C2(C)O` (stereo unspecified) gave a hERG blockade of 12.9%. For `O=C(O)CC1NCc2cc3ccccc3nc21` (stereo unspecified), the hERG blockade was -11.4%. With `COc1cccc2c1C(=O)c1c(O)c3c(c(O)c1C2=O)CC(O)(C(C)=NO)CC3OC1CC(N)C(O)C(C)O1` (stereo unspecified) the hERG blockade was 36.3% (active). `S=P(C1CCCCC1)(C1CCCCC1)C(c1cccnc1)N1CCCC1` (stereo unspecified) was tested, and the hERG blockade was 1.56%. In the case of `CN1CC(C(=O)NC2(C)OC3(O)C4CCCN4C(=O)C(Cc4ccccc4)N3C2=O)C=C2c3cccc4[nH]cc(c34)CC21` (stereo unspecified), the hERG blockade is reported as 6.97%. `NC(CCl)=NC1CN2CCC1CC2` (stereo unspecified) was tested, and the hERG blockade was -4.96%. For `CC(C)c1ccc(C(O)(C(=O)O)c2ccc(C(C)C)cc2)cc1`, the hERG blockade was 7.38%. Work on `O=C(O)CC1OCC=C2CN3CCC45c6ccccc6NC4C1C2CC35` (stereo unspecified) yielded a hERG blockade of -7.07%. Work on `NNc1nncn1N` yielded a hERG blockade of -1.06%. `c1ccc(C[N+]23CN4CN(CN(C4)C2)C3)cc1` showed a hERG blockade of -14.9%. Molecule `O=[As](O)(O)c1ccc(N=Nc2ccc(O)cc2)cc1` has a hERG blockade of -7.36%. Molecule `N#CCCCC[N+]12CN3CN(CN(C3)C1)C2` has a hERG blockade of 6.19%. For `N=C(N)n1cc(C=NN=C(N)N)cn1`, the hERG blockade was 47.3% (active). For `NNc1c(C(N)=O)c2c(N)ncnc2n1C1OC(CO)C(O)C1O` (stereo unspecified), the hERG blockade was 6.28%. Molecule `O=C(O)c1cccc([As]=[As]c2cccc(C(=O)O)c2)c1` (stereo unspecified) has a hERG blockade of -10.8%. In the case of `Nc1nc(N)c(N=Nc2ccc([As](=O)(O)O)cc2)c(=O)[nH]1`, the hERG blockade is reported as 13.9%. In the case of `O=C(c1ccccc1)C1C(c2ccccc2[N+](=O)[O-])N1C1CCCCC1` (stereo unspecified), the hERG blockade is reported as 24.1% (active). With `NC(=O)c1ccc(C(=O)Nc2ccc([As](=O)(O)O)cc2)cc1` the hERG blockade was 8.1%. For `Cc1ccc(C2(c3ccc(C)c(O)c3C)CCN(C)CC2)c(C)c1O`, the hERG blockade was 21.1% (active). In the case of `COc1cc2c(cc1OC)C13CCN4CC5=CCOC(CC(=O)O)C(C5CC41)C3N2` (stereo unspecified), the hERG blockade is reported as 2.07%. In the case of `CC(=O)OC1CC2(C)C(=CC1C1SCCS1)CCC1C2CCC2(C)C(OC(C)=O)CCC12` (stereo unspecified), the hERG blockade is reported as 4.12%. In the case of `Cc1c(C(C)C2NCC(C)CC2O)ccc2c1CC1C2CC=C2CC(O)CCC21C` (stereo unspecified), the hERG blockade is reported as 75.5% (active). With `O=C(O)C1C2c3ccccc3C(c3ccccc32)C1C(=O)NCC1CC1` (stereo unspecified) the hERG blockade was -8.3%. `C=C(C)c1ccccc1` (tested in a mixture with another compound) gave a hERG blockade of 1.7%. Molecule `Cc1ncc([N+](=O)[O-])n1CCN=[N+]=[N-]` has a hERG blockade of -3.49%. With `CCC1(CCSC(=N)N)C(=O)NC(=O)NC1=O` the hERG blockade was -24.7% (active). With `CC1C(C)N1CC(O)Cn1ccnc1[N+](=O)[O-]` (stereo unspecified) the hERG blockade was 8.14%. For `CCNC(C)(C)C(SS)c1ccc(Br)cc1` (stereo unspecified), the hERG blockade was -7.7%. `O=C(O)CC1OCC=C2CN3CCC45C6=CC(=O)C(=O)C([N+](=O)[O-])=C6NC4C1C2CC35` (stereo unspecified) gave a hERG blockade of 13.9%. With `NC(Cc1c[nH]c2cc([N+](=O)[O-])ccc12)C(=O)O` (stereo unspecified) the hERG blockade was -0.372%. In the case of `O=C(O)C1[O][Sb][O]C(C(=O)O)C1O` (stereo unspecified), the hERG blockade is reported as -9.98%. `[N-]=[N+]=CC(=O)CCC(N)C(=O)O` (stereo unspecified) was tested, and the hERG blockade was 2.68%. In the case of `CCSCCC(N)C(=O)O` (stereo unspecified), the hERG blockade is reported as -2.21%. Molecule `CCc1ccc(CCN2CCCCC2)nc1` has a hERG blockade of -0.853%. In the case of `CN(C)CCC(C#N)(c1ccccc1)c1ccccc1`, the hERG blockade is reported as 6.53%. Work on `Nc1ccc(S(=O)(=O)c2ccc(NCN3C(=O)NC(=O)C(=O)C3=O)cc2)cc1` yielded a hERG blockade of 20%.
